ALOX12 inh: inhibitors of human 12S-lipoxygenase ALOX12; AID 1671190; purified 12hLO, xylenol orange hydroperoxide absorbance; P18054; Potency, µM (titrated, usually from 108 µM), most hits filed as inhibitors; 1.1% of 580,000 active
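Purified human 12hLO (150 nM final) in 25 mM Hepes, 0.01% Triton X-100, pH 7.0 was preincubated 15 min at room temperature with compound. Then 40 uM arachidonic acid was added, 30 min. Hydroperoxide was read by Fe-XO absorbance ratio 573/405 nm.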
HP1b binding inh: inhibitors of HP1-beta chromodomain binding to methylated histone tails. P83916. AlphaScreen HP1-beta / biotin-H3K9me3 peptide binding. Potency, µM (series often up to 114 µM), most hits filed as inhibitors. 0.56% of 390,000 active. AID 540317; note: nearly all actives have a fitted effect of over 70% in size
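HP1-beta protein (50 nM final) preincubated 30 min at room temperature with biotinylated H3(1-18)K9me3 peptide (50 nM) in PBS pH 7.4, 0.01% Tween-20, then compound added for 30 min. AlphaScreen streptavidin donor/nickel chelate acceptor beads (10 ug/mL final), 30 min dark, luminescence read.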
BAZ2B block: blocks human BAZ2B | Q9UIF8 | AlphaScreen BAZ2B-H3K14Ac peptide displacement | Potency, µM (highest dose often 114 µM), hits mostly inhibitors | 4.4% of 360,000 active | AID 504333; note: nearly all actives have a fitted effect of over 60% in size
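AlphaScreen displacement: compounds (up to 110uM) incubated 30 min at room temperature with a preformed 50 nM BAZ2B/50 nM biotinylated H3K14Ac peptide complex in PBS pH 7.4 with Tween-20. Donor and acceptor beads at 10 ug/mL final added, 20 min light-protected before reading.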
PLK1 PBD block: blocks phosphopeptide binding to human PLK1 polo-box domain | P53350 | Plk1 PBD binding of FITC phosphopeptide, fluorescence polarization | Potency, µM, usual class: inhibitors | 2.8% of 360,000 active | AID 720504; note: series mostly up to about 57 µM; nearly all actives have a fitted effect of over 65% in size
JMJD2A Tudor: blocks the human JMJD2A Tudor domain. AlphaScreen JMJD2A-Tudor / H3K4me3 peptide binding. Potency, µM (highest dose often 114 µM), hits mostly inhibitors. 4.4% of 390,000 active. AID 504339; note: nearly all actives have a fitted effect of over 50% in size
Target sequence (O75164 whole entry, looked up, the tested form may be a part): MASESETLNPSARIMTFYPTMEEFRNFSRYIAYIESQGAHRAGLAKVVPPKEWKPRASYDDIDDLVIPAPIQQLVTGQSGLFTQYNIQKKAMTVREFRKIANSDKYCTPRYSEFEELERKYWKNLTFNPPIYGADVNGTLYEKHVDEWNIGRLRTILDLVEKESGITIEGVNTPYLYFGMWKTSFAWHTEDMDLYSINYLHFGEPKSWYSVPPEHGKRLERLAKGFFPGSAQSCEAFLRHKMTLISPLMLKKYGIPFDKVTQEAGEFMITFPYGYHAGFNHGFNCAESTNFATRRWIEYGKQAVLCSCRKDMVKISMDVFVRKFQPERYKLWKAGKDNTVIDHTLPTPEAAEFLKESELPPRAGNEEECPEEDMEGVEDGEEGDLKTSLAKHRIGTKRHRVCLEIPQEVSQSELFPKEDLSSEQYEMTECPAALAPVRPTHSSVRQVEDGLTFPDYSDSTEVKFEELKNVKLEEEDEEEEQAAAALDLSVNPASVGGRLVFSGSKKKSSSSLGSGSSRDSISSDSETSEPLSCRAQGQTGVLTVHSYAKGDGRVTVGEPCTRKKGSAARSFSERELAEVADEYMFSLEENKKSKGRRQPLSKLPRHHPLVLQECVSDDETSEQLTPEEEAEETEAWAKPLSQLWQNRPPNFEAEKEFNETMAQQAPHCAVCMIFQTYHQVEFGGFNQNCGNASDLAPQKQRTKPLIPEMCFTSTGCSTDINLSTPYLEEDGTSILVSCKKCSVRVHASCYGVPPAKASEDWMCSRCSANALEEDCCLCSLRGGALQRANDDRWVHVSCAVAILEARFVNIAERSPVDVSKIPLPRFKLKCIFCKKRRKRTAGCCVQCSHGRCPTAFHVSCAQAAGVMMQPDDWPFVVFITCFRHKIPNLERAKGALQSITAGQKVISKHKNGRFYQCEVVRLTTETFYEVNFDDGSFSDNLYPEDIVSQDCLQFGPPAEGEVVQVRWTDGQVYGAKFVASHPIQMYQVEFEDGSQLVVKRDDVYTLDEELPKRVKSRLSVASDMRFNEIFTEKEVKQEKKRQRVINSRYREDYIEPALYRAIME
G9a block: blocks human histone lysine methyltransferase G9a | AID 504332 | G9a H3K9 monomethylation, AlphaScreen, 2 h | Q96KQ7 | 8.8% of 350,000 active | Potency, µM (top dose mostly 102 µM), actives largely listed as inhibitors; note: nearly all actives have a fitted effect of over 75% in size
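Using a bead-based AlphaScreen, monomethylated H3K9 product from 2 h room-temperature reactions (G9a 20 nM, peptide 500 nM, SAM 20 uM) was detected with 0.5 ug/mL rabbit anti-H3K9me1 antibody.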
A number is an active result; 0 = inactive; ? = inconclusive; - = no result given; [ ] = remark or other dose. Sampled rows, rich in hits. Any-hit rate of the full collection: about 9%. Calls come from the whole dose curve; as a rule, active = well fitted curve in the direction sought with a large enough effect; inconclusive = small, poorly fitted or top-dose-only effect, or another doubt; inactive = no such curve, though single readings can be large; an effect the other way counts as inactive or inconclusive.

SMILES	ALOX12 inh	HP1b binding inh	BAZ2B block	PLK1 PBD block	JMJD2A Tudor	G9a block
C#CCOCCOCCOCCNc1nc(N2CCN(C(=O)[C@H]([C@@H](C)O)n3cc(CCCCN)nn3)CC2)nc(N2CCN(C(=O)[C@H]([C@@H](C)CC)n3cc(CCCCN)nn3)CC2)n1	?	0	0	0	0	0[2.33 µM]
Nc1ccccc1C(=O)N=Nc1[nH]c(N)c2ccccc12	0	0	35µM	0	79µM	0
CN1CC[C@]2(CCN3CCc4c(oc5ccccc45)[C@@H]3C2)N(C)C1=O	0	0	0	0	0	0
O=C(O)CC/C(=C\c1ccc(N2CCCC2)c([N+](=O)[O-])c1)c1nc2ccccc2s1	?	?	40µM	34µM	0	13µM
COc1ccccc1CNC(=O)CC(C)C	0	?	0	12µM	28µM	0
O=C(NCc1ccco1)c1c(F)c(F)c(F)c(C(=O)NCc2ccco2)c1F	0	0	0	0	0	0[0.501 µM]
NS(=O)(=O)c1cccc(NC(=O)CN2CCN(Cc3ccc4c(c3)OCO4)CC2)c1	0	0	0	0	0	0
COC(=O)CCc1nc2ccccc2[nH]c1=O	0	0	0	0	0	0[12.7 µM]
COc1ccc(NC(=S)NC(=O)/C=C/c2cccs2)cc1	0	0	0	0	0	?
CCc1nc(Nc2ccccc2O)c2oc3ccccc3c2n1	0	0	79µM	0	?	?
FC(F)(F)c1ccccc1-c1cncnc1NCCN1CCOCC1	18µM	-	-	-	-	0[0.501 µM]
O=C1CCCC2=C1C(c1ccco1)Nc1ccc3ccccc3c12 (configuration not stated)	0	50.1µM	12.6µM	23.8µM	39.8µM	15.8µM
O=C(Nc1ccc(Cl)cc1C(=O)O)c1ccc2c(c1)C(=O)N(Cc1ccco1)C2=O	?	0	50µM	27µM	56µM	11µM
O=C(O)c1ccc(N/N=C/c2ccncc2)cc1	0	0	0	0	0	0
CC1CN(C/C(=N\O)C23CC4CC(CC(C4)C2)C3)CC(C)O1 (configuration not stated)	0	0	0	0	0	0[0.501 µM]
CS(=O)(=O)Nc1ccc(-c2n[nH]c(=S)n2-c2ccccc2)cc1	?	0	0	0	5.6µM	0.5µM
COc1ccc(-c2cc(=O)n(-c3cccc(C)c3)[nH]2)cc1OC	0	-	-	-	-	-
COc1ccc(N2C(=O)CSC2c2ccccc2)cc1 (configuration not stated)	0	0	0	0	0	0
CC(NC(=O)CNC(=O)[C@@H]1Cc2ccccc2CN1)c1ccccc1 (some centres not stated)	0	0	0	0	0	0
OC(Cc1cccnc1)c1ccccc1 (configuration not stated)	0	0	-	0	0	-
O=C(CSc1nc2ccccc2c(=O)n1Cc1ccco1)NCc1ccco1	?	0	?	0	56.2µM	?
CSC(=O)c1ccccn1	0	-	-	-	-	-
Cc1ccc(N2NC(=O)/C(=C/c3ccc(-c4ccc(Cl)c(C(=O)O)c4)o3)C2=O)cc1	?	0	?	?	?	45µM
O=C(O)c1cccc(N/N=C/c2ccc(OC(F)(F)F)cc2)c1	0	0	?	0	?	14µM
CN(C)c1cccc(C(=O)N2CCCC(N3CCN(c4ccc(F)cc4)CC3)C2)c1 (configuration not stated)	0	-	-	-	-	-
SMILES	ALOX12 inh	HP1b binding inh	BAZ2B block	PLK1 PBD block	JMJD2A Tudor	G9a block
CC1CCCC/C1=N\NC(=S)Nc1ccccc1 (configuration not stated)	?	0	?	0	?	32µM
Cc1ccccc1NS(=O)(=O)c1ccc(F)cc1	0	0	0	0	0	0
O=C(O)c1ccc(N2CC3CC(C2)c2cccc(=O)n2C3)c(NC(=S)Nc2ccc(Cl)cc2Cl)c1 (configuration not stated)	?	?	0	12µM	0	10µM
O=C1CNC(=O)N1c1ccc(Cl)cc1	0	0	0	0	0	0
CC(=O)C[C@H](O)CC(=O)[C@@H]1OC(=O)[C@H](C)C/C=C\Cc2ccccc21	?	0	-	0	0	-
Cc1nn(C)c(C(=O)Nc2cccc(Nc3ccccc3)c2)c1[N+](=O)[O-]	0	-	50µM	-	-	45µM
Cn1nc(C(C)(C)C)c([N+](=O)[O-])c1C(=O)N1CCOCC1	0	0	0	0	0	0[0.0925 µM]
CC1=CC(C)(C)Nc2cc(C)c(C)cc21	?	?	50µM	0	50µM	32µM
CCn1c(CSc2n[nH]c(-c3ccccc3)n2)nc2cc(S(=O)(=O)N3CCOCC3)ccc21	0	-	-	-	-	-
COc1cc(/C=C/C2=NC(=O)C(C)(C)O2)ccc1O	-	0	0	0	0	?
O=C1CC(N2CCN(S(=O)(=O)c3ccccc3F)CC2)C(=O)N1c1ccccc1F (configuration not stated)	?	?	-	0	15.8µM	-
Cc1cc(=O)n(Cc2ccccc2)c2ccccc12	0	0	?	21.2µM	0	0
Cc1nnsc1Sc1ccccc1	0	0	0	12µM	0	0
CN(C)C=Nc1ncc2c3ccccc3n(CCN(C)C)c2c1C#N	0	0	0	0	0	?
COc1ccc(CNc2oc(COc3cccc(C)c3)nc2C#N)cc1	?	?	14µM	-	?	5µM
O=C(Nc1cccc(-c2csc(Nc3ccc(Cl)cc3)n2)c1)c1cc([N+](=O)[O-])cc(C(F)(F)F)c1	0	0	0	0	0	0
O=C(COc1ccc(F)cc1)N1CCC(c2n[nH]c(=O)n2-c2ccccc2)CC1	0	-	-	-	-	-
CN1CCc2nc(NC(=O)Cn3c(=O)oc4ccccc43)sc2C1	0	-	-	-	-	-
CN1CCC(N(C)S(=O)(=O)c2ccc(NC(=O)COc3cccc(Cl)c3)cc2)CC1	0	0	0	0	0	40µM
